# A selection: hits, their analogues and other compounds. The true share with any hit is near 1.2%.
# TrxR1 substrate: is turned over as a substrate by rat TrxR1; purified TrxR1 substrate turnover, NADPH consumption readout; Potency, µM (highest dose often 114 µM); 390,000 compounds, 0.01% hits; note: nearly all actives have a fitted effect of over 50% in size
#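 Rat TrxR1, dispensed at 90 nM, was prereduced with 400 uM NADPH (final) for 5 min at ~22 deg C, then incubated with compound 15 min before 400 uM selenite. A first-read NADPH fluorescence drop versus no-compound background flagged substrates.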
# mIDH1 inhibitor: blocks human mutant IDH1 R132H enzyme; IDH1-R132H enzyme, NADPH consumption, diaphorase/resazurin fluorescence; Potency, µM (top dose mostly 76.6 µM), hits mostly inhibitors; 390,000 compounds, 0.093% hits; AID 602179; note: nearly all actives have a fitted effect of over 65% in size
#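 IDH1-R132H (0.5 ug/mL) preincubated 30 min with compound, then NADPH (0.016 mM) and alpha-KG (2 mM) added; 80 min at RT, pH 7.5. Remaining NADPH coupled via diaphorase/resazurin to fluorescence (540/590 nm); concentration-response curves normalized to no-enzyme control.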
# TrxR1 inh: inhibitors of rat thioredoxin reductase 1. O89049. recombinant rTrxR1, NADPH fluorescence consumption, selenite substrate. Potency, µM (series often up to 114 µM), most hits filed as inhibitors. 390,000 compounds, 1% hits; note: nearly all actives have a fitted effect of over 65% in size
#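 Rat TrxR1 (90 nM in the dispensed reagent) was pre-reduced with 400 uM NADPH for 5 min at room temperature, then incubated with compound for 15 min. After 400 uM selenite was added, NADPH fluorescence (Ex 340/Em 450 nm) was followed for 8 min.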
# GLS inhibitor: inhibitors of human glutaminase (GLS). O94925. GLS enzymatic activity, qHTS titration. Potency, µM (top dose mostly 45.5 µM), actives largely listed as inhibitors. 410,000 compounds, 0.21% hits
# Target sequence (O94925 whole entry, looked up): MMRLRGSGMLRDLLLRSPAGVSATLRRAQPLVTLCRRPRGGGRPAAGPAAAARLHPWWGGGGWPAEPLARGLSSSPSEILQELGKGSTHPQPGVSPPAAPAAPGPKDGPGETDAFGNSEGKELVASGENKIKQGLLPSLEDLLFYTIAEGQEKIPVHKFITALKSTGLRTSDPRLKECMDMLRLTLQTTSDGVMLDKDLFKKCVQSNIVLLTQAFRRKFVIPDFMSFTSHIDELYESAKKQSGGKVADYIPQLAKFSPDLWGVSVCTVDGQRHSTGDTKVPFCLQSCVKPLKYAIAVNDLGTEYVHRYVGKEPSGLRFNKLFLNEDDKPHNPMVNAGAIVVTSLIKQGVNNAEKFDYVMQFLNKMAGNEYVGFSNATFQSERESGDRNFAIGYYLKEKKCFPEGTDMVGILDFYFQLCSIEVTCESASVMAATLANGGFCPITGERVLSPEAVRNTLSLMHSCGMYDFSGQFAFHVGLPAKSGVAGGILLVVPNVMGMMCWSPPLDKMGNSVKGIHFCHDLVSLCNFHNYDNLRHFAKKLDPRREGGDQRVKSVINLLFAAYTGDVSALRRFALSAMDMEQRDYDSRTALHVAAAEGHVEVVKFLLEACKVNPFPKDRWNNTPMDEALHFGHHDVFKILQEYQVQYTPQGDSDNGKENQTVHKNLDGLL
#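 hKGA in 45 mM KH2PO4 (pH 8.2), 0.02% Tween-20 with compound, then 1mM L-Glutamine (stock as added) plus glutamate oxidase/HRP/Amplex red coupling mix. Fluorescence read initially and after 30 min at RT; signal change reflects glutamate formation.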
# Numbers stand for hits; 0 = inactive; ? = inconclusive; - = no result shown; ! = not confirmed by another sample; [ ] = another dose, or the depositor's remark. Calls come from the whole dose curve; as a rule, active = well fitted curve in the direction sought with a large enough effect; inconclusive = small, poorly fitted or top-dose-only effect, or another doubt; inactive = no such curve, though single readings can be large; an effect the other way counts as inactive or inconclusive.
SMILES,TrxR1 substrate,mIDH1 inhibitor,TrxR1 inh,GLS inhibitor
O=c1c(C(c2nnnn2C2CCCCC2)N2CCCCC2)coc2ccc(Cl)cc12 (stereo not drawn),0,0,28.2µM,0
COC(=O)C1=C(C)NC(=O)/C1=C\c1cccs1,0,0,0,0
O=C(O)c1ccccc1C(=O)OCCc1cc2ccccc2c(=O)o1,0,0,0,0
Cn1c(NC(=O)/C=C/c2ccco2)cc(=O)n(C)c1=O,0,0,?,0
Cc1ccc(/C=C/C(=O)Nc2ccc(Oc3ccccc3)cc2)o1,0,0,?,0
Cc1cc(F)ccc1C(O)c1ncc(-c2cccc(OCc3ccccc3)c2)[nH]1 (stereo not drawn),-,-,-,0
CCc1cccc(C)c1NC(=O)CSc1nc2c(c(=O)[nH]1)CCC2,0,-,0,0
CC1CCCCC1NC(=O)COCc1cc(-c2cccs2)on1 (stereo not drawn),0,0,45µM,0
O=S(=O)(c1cccc(Br)c1)N1CCN(c2nc(-c3cccs3)nc3ccccc23)CC1,0,-,0,-
Cc1ccc(S(=O)(=O)N2C[C@H]3[C@H]4C(=O)N(c5ccccc5)C(=O)[C@H]4C[C@H](OC(=O)Nc4cccs4)[C@@]3(O)C2)cc1,-,0,-,0
O=C(N/N=C/c1cccc(F)c1)c1cc(-c2ccco2)nc2ccccc12,0[11.4 µM],0,0[11.4 µM],13µM
Cc1cc(NS(=O)(=O)c2ccc(NC(=O)/C=C/c3ccccc3)cc2)nc(C)n1,0,0,0,0
COc1ccc(S(=O)(=O)N2CCCN(CC(=O)Nc3ccc4c(c3)OCO4)CC2)cc1,0,0,79.4µM,0
CC(=O)Nc1ccc2c(O)cc(S(=O)(=O)O)cc2c1,0,0,0,10µM
Cc1ccc(O)c(NC(=S)NC(=O)C(C)C)c1,0,0,0,20µM
Cn1cnc([N+](=O)[O-])c1Oc1ccc2ccccc2c1,0[11.4 µM],0,3.98µM,0
CN(C)c1ccc(/C=C2\NC(=O)NC2=O)cc1,0,-,0,-
CC1(C)S[C@@H]2[C@H](NC(=O)[C@H](N)c3ccc(O)cc3)C(=O)N2[C@H]1C(=O)O,0,0,0,0
COc1ccc(-c2nnc(SCC(=O)NCc3ccccc3)nc2-c2ccc(OC)c(OC)c2)cc1OC,0,0,0,0
O=C1/C(=C/C=C/c2ccco2)SC(=S)N1c1ccc(O)cc1,0,0,35µM,?
O=C(c1ccccc1)c1ccccc1N1C(=O)C=CC1=O,0,0,2.24µM,?
COC1=C2C[C@H](C)C[C@H](OC)[C@@H](O)[C@@H](C)C=C(C)[C@H](OC(N)=O)[C@@H](OC)C=CC=C(C)C(=O)NC(=CC1=O)C2=O,0,-,50.1µM,-
CCN1CCN(C(c2cccnc2)c2c(NC(=O)c3ccco3)sc(C)c2C)CC1 (stereo not drawn),0,0,?,0
C[C@@H]1CN([C@H](C)CO)C(=O)c2cc(NC(=O)c3ccncc3)ccc2O[C@@H]1CN(C)C(=O)Nc1ccccc1,0,0,70.8µM,0
COc1ccccc1NC(CC(=O)c1ccccc1)C(=O)OCC(=O)c1ccc(Br)cc1 (stereo not drawn),0,0,71µM,0
SMILES,TrxR1 substrate,mIDH1 inhibitor,TrxR1 inh,GLS inhibitor
CC(OC(=O)c1cccc(-n2cnnn2)c1)C(=O)c1ccccc1 (stereo not drawn),0,0,0,0
Cc1cccc(C(=O)Nc2cccc(C(=O)OCc3cc(=O)n4ccsc4n3)c2)c1,0,0,0,0
O=C(CCS(=O)(=O)c1ccc(Br)cc1)Nc1cc(F)ccc1F,0,0,35µM,?
CC(C)(C)n1ncc2c(=O)n(Cc3ccc(Cl)c(C(F)(F)F)c3)cnc21,0,-,0,-
CC(=O)SC(C[N+](=O)[O-])c1cn(C(C)=O)c2ccccc12 (stereo not drawn),0,0,18µM,?
COc1ccccc1NC(CC(=O)c1ccccc1)C(=O)OCC(=O)c1ccc(C)c(C)c1 (stereo not drawn),0,0,45µM,0
C=CCn1c(SCc2nc3ccccc3nc2C)nnc1-c1ccoc1C,0,0,44.7µM,0
COCCCn1c2nc3ccccc3nc2c2c(=O)n(Cc3ccc(Cl)cc3)cnc21,0,0,0,0
COc1cc(O)c(CC=C(C)C)c(O)c1C(=O)CCc1ccc(O)cc1,0,0,0,0
COc1ccc(S(=O)(=O)N2CCCN(CC(=O)C(C)(C)C)CC2)cc1,0,0,12.6µM,0
Cc1snnc1C(=O)NC(=S)Nc1ccccc1,0,0,16µM,0
Cc1c(Cl)cnc(NC(=O)COC(=O)C(NC(=O)c2ccco2)C(C)C)c1Cl (stereo not drawn),0,0,50.1µM,0
N#C/C(=C\c1ccccn1)c1nc2ccccc2s1,0,0,56µM,0
COc1ccc(NC(=O)c2cccc3c2C(=O)N(C2CCCCC2)C3)cc1,0,0,0,0
N#CC1=C(N)C(C#N)(C#N)C2(CCC3(CC2)OCCO3)C2CC3(CC=C12)OCCO3 (stereo not drawn),0,0,89.1µM,0
O=C(c1ccc(-c2ccc(Cl)cc2)o1)N1CCN(S(=O)(=O)c2cccs2)CC1,0,0,0,0
COc1cc(Br)ccc1C1C(C(=O)Nc2ccc(C)cc2C)=C(C)Nc2nnnn21 (stereo not drawn),0,0,0,0
CCOC(=O)CCCCC(=O)c1[nH]c(=O)[nH]c1CSc1nc(C)cc(C)n1,0,0,0,0
O=C(CC(Nc1ccccc1Cl)C(=O)OCC(=O)c1cccs1)c1ccccc1 (stereo not drawn),0,0,13µM,-
O=C(O)c1cc(-c2ccco2)nc2ccc(Br)cc12,0,0,1.3µM!,7.9µM!
Fc1ccc(CNc2nc(-c3ccco3)cc(C(F)(F)F)n2)cc1,0,0,25µM,0
CC(=O)c1sc2nc(-c3ccco3)ccc2c1N,0,0,10µM,?
O=C1NC2CCCCC2C(=O)N1OS(=O)(=O)c1ccccc1 (stereo not drawn),0,0,3.55µM,0
COc1cccc(CNCCSc2nnnn2C)c1OCc1ccccc1,0,0,0[11.4 µM],0
O=[N+]([O-])c1c(Nc2ccc(O)cc2)cc(N2CCOCC2)c2nonc12,0,0,0,0
SMILES,TrxR1 substrate,mIDH1 inhibitor,TrxR1 inh,GLS inhibitor
CC(=O)Nc1ccc2oc(-c3ccccc3)nc2c1,0,0,0,0
Cc1nc(C#N)c(N/N=C/c2cccc(Cl)c2)o1,0,0,?,0
CSc1nc(O)c(C(c2ccc(O)cc2)c2c(O)nc(SC)[nH]c2=O)c(=O)[nH]1,0,0,8.91µM,0
COc1cc(-c2nnc(SCCOc3ccc(Cl)cc3C)o2)cc(OC)c1OC,0,0,0,0
O=c1nc(/C=C/c2ccc(O)c(O)c2)oc2ccccc12,0,0,0,5.62µM
COc1ccc(-c2cc(C(F)(F)F)nc(S(C)(=O)=O)n2)cc1,0,0,10µM,0
CC(=O)c1ccc(OCCCC(=O)Nc2cc(S(=O)(=O)N3CCCCC3)ccc2C)cc1,0,0,0,0

# Screens: PubChem BioAssay, National Center for Advancing Translational Sciences (NCATS)
